Screening results from PubChem.
Sampled rows, rich in hits. Any-hit rate of the full collection: about 19%.
DT40 TDP1 no CPT: qHTS for Inhibitors of human tyrosyl-DNA phosphodiesterase 1 (TDP1): qHTS in cells in absence of CPT; AID 686978, 2013; Potency, µM (top dose mostly 46.2 µM), for the others: top-dose activity change, negative = growth inhibition, usual class: inhibitors; 420,000 tested, 15% active; DT40 Tdp1-/- hTDP1 cells, no CPT, ATP luminescence, 48 h; also: potency is read from the fitted curve at half-maximal effect; % is scaled to controls: 0 for no effect and ±100 for the full control effect; nearly all actives have a fitted effect of over 55% in size
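Compound effects on proliferation are scored in DT40 Tdp1-/-;hTDP1 cells in the absence of CPT. ATP levels (CellTiter-Glo luminescence) are recorded after a ≥48 hr, 37 °C incubation.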
MCF10A rereplic: inducers of DNA re-replication in MCF 10A breast cells; MCF 10A DNA re-replication, Hoechst nuclear intensity, 48 h; Potency, µM (doses to about 46.1 µM), for inactives: at the top dose activity, positive = re-replication, most hits filed as activators; 350,000 tested, 2.9% active; AID 624296; also: potency is read from the fitted curve at half-maximal effect; % of control where 0% means no effect; nearly all actives have a fitted effect of over 50% in size
BCR signal inh: inhibitors of chronic active B-cell receptor signaling. 340,000 tested, 0.05% active. Potency, µM (titrated, usually from 46.1 µM), inactives show top-dose activity change, negative = inhibition, hits mostly inhibitors. ABC-DLBCL IkBa-CBG/CBR reporter, luminescence ratio, 4 h. AID 493014; active = well fitted inhibition curve with a large enough effect in the signal ratio, with a control signal flat, not every such curve was filed as active; inconclusive = small, poorly fitted or top-dose-only effect, or effect the other way, or a change in a side signal; the % refers to the signal ratio;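 also: potency is read from the fitted curve at half-maximal effect; plate controls were basal doxycycline-induced cells for no effect and cells given 10 µM MG132 for full effect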
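Concentration-response series (up to 46 uM) were applied to TMD8 dual-reporter cells for 4 h at 37C with doxycycline. Green/red ratio, after filter-overlap correction, defined %Activity; red signal alone was normalised to basal cells and zero luminescence.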
IL1B secr inh: inhibitors of inflammasome signaling (IL-1 beta secretion); THP-1 LPS/ATP IL-1B secretion, AlphaLISA, 16 h; hits give low values; activity change, % at 57.5 µM; 360,000 tested, 4.7% active; AID 743279; in the data active = activity change below about -50%; inconclusive = mostly about -30% to -49%; also: % is scaled to controls: 0 for no effect and ±100 for the full control effect
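Secreted IL-1B measured by AlphaLISA bead assay after 16 h compound exposure of THP-1 cells; compounds (final up to 57.5 uM) added 1 h before LPS (250 ng/mL) and ATP (1.25 mM) stimulation; lower signal means less secretion.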
SW480 rerep: DNA re-replication induction in SW480 cells; SW480 DNA re-replication, Hoechst DNA content imaging, 48 h; 340,000 tested, 1.8% active; Potency, µM (series often up to 46.1 µM), without a hit: at the highest dose re-replication activation, hits mostly activators; also: potency is read from the fitted curve at half-maximal effect; % of control where 0% means no effect; nearly all actives have a fitted effect of over 55% in size
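Cells (250 per well) received 23 nL compound or DMSO by pin tool and were kept 48 hr at 37 C, 5% CO2. Nuclei were then stained with Hoechst for 40 min and scanned for DNA content.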
TDP1 cell CPT: growth inhibition of DT40 Tdp1-/-;hTDP1 cells with camptothecin (screen for TDP1 inhibitors); chicken DT40 Tdp1-/-;hTDP1 cells + 20 nM CPT, ATP luminescence, 48 h; Potency, µM (top dose mostly 46.2 µM), for the others: at the top dose activity change, negative = growth inhibition, hits mostly inhibitors; 420,000 tested, 12% active; also: potency is read from the fitted curve at half-maximal effect; % is scaled to controls: 0 for no effect and ±100 for the full control effect; nearly all actives have a fitted effect of over 55% in size
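Cell growth measured by CellTiter-Glo luminescence after a minimum 48 h, 37 C compound exposure with 20 nM CPT in Tdp1-knockout DT40 cells stably expressing hTDP1, seeded 400/well; qHTS titration format.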
* marks the source's active call; other numbers are inactive results; ? = inconclusive; nt = no result shown; [ ] = another dose, or the depositor's remark. Unless noted, calls follow the shape of the dose curve; as a rule, active = well fitted curve in the direction sought with a large enough effect; inconclusive = small, poorly fitted or top-dose-only effect, or another doubt; inactive = no such curve, though single readings can be large; an effect the other way counts as inactive or inconclusive.

SMILES	DT40 TDP1 no CPT	MCF10A rereplic	BCR signal inh	IL1B secr inh	SW480 rerep	TDP1 cell CPT
COc1cc(CNCc2ccccn2)ccc1OCc1cccc(Cl)c1	?	13µM*	?	-80*	?	?
COc1ccc(C(=O)C2CCCN(C(=O)c3noc4c3CCCC4)C2)cc1F (configuration not stated)	18µM*	-26%	4%	5	1%[1.84 µM]	?
COc1ccc2nc(N3CCCC(C(=O)NCCCN4CCN(C)CC4)C3)sc2c1 (configuration not stated)	0%	0%	-15%	-28	0%	-2%
CCN(CC(=O)NCc1cccs1)C(=O)c1ccc(OC)c(OC)c1	-6%	-1%	?	5	0%	-3%
S=c1[nH]nc(C2CCCCC2)n1/N=C/C=C/c1ccccc1	?	?	?	-25	-1%	26µM*
O=C(Nc1cccc(S(=O)(=O)N2CCCC2)c1)c1ccc2c(=O)n3c(nc2c1)CCCCC3	16µM*	17%	?	-62*	0%	15µM*
CN(Cc1ccccc1)CC(O)COc1ccc(CNCCc2ccncc2)cc1 (configuration not stated)	?	?	-9%	-59*	18µM*	?
O=C(N/N=C\c1cn[nH]c1-c1ccccc1)c1ccc([N+](=O)[O-])cc1	?	3%	-3%	-3	4.1µM*	-6%
CCCCn1[nH]c(-c2ccccc2)cc1=O	18µM*	?	?	0	3%	?
CCCCNC(=O)c1cnc2c(-c3ccc(OCC)c(OCC)c3)c(C)nn2c1-c1ccccc1	-30%	nt	nt	nt	nt	?
O=C(Nc1nc2ccccc2n1Cc1ccc(Cl)cc1)c1ccco1	-27%	?	-3%	-3	3%	?
CC(C)Oc1ccccc1NC(=O)CSc1nc2ccccc2c(=O)n1C	?	12%	-6%	-1	-3%	21µM*
CN(C)C(=O)NC(Nc1ccc(Cl)cc1Cl)C(Cl)(Cl)Cl (configuration not stated)	18µM*	-4%	4%	-5	7%	?
CCOC(=O)c1nc(Nc2ccc(OC)cc2)c2ccccc2n1	21µM*	-1%	1%	34	?	?
COc1cccc(Oc2ccc(C(F)(F)F)cc2N)c1	-7%	8%	?	-70*	10%	-26%
CC1CN(Cc2ccccc2)c2ccccc2NC1=S (configuration not stated)	?	41%	0%	-5	2%	-30%
COc1cc(/C=C2\SC(N)=NC2=O)cc(OC)c1	?	?	?	-11	27%	18µM*
O=C(O)CSc1ncccc1C(=O)O	-2%	9.2µM*	3%	41	6%	-3%
Cc1cccc(OCCCCn2c(CO)nc3ccccc32)c1	?	20%	?	-2	-5%	?
Cc1nc(NCCN2CCOCC2)c2oc3ccccc3c2n1	-18%	-4%	8%	3	-14%	6%
CC(=O)Nc1ccc2nc(NC(=O)COc3ccccc3C)sc2c1	-1%	1%	?	4	2%	-10%
O=C(/C=C/c1ccco1)NC(=S)Nc1ccc(N2CCOCC2)c(Cl)c1	4.6µM*	?	-17%	21	5.2µM*	5.2µM*
CCN(CC)c1ccc(/C=C2\C=Cc3ccccc32)cc1	18µM*	nt	nt	nt	nt	?
Cc1c(C)n(Cc2ccccc2)c2ccc(C(=O)O)cc12	-14%	9%	nt	nt	?	6%
COC(=O)CCCn1cc(CN2CC(N(C)C)CS2(=O)=O)nn1 (configuration not stated)	-21%	nt	nt	36	nt	4%
SMILES	DT40 TDP1 no CPT	MCF10A rereplic	BCR signal inh	IL1B secr inh	SW480 rerep	TDP1 cell CPT
COc1ccc(-c2nc(-c3ccccc3)c(-c3ccccc3)[nH]2)cc1Br	13µM*	nt	nt	nt	nt	18µM*
CO/N=C\CC(=O)Nc1ccc(Cl)cc1Cl	21µM*	16µM*	-11%	1	7.3µM*	12µM*
COc1ccc(-c2ccc(CN3C(CC(C)C)C(=O)N(Cc4cn(CCC5OCCO5)nn4)CCS3(=O)=O)cc2)cc1OC (configuration not stated)	16µM*	nt	nt	20	nt	21µM*
CCOC(=O)N1CCN(C(=O)CSc2ccc(-c3ccccc3OC)nn2)CC1	?	2%	0%	-9	-1%	-24%
COC(=O)c1cc(C(=O)N2CCOCC2)cc([N+](=O)[O-])c1	7%	-1%	?	19	-8%	-3%
O=C(NCCc1ccccn1)c1ccc(OC2CCN(CCc3ccccc3)CC2)cc1	-4%	5%	6%	-11	5%	-14%
O=C(CSc1nnc(CNC(=O)c2ccco2)o1)Nc1cccc(F)c1	8%	-1%	-1%	-12	-21%	-14%
Cc1cccc(C(=O)NCC(c2ccc3c(c2)OCO3)N2CCOCC2)c1 (configuration not stated)	23µM*	nt	nt	nt	nt	?
Cc1ccc(CCNC(=O)C(NS(=O)(=O)c2ccc3c(c2)oc(=O)n3C)C(C)C)cc1 (configuration not stated)	-4%	nt	nt	nt	nt	2%
Cc1ccc(C)c(N2CCN(C(=O)CCNC(=O)Cn3ccc4ccccc4c3=O)CC2)c1	?	-1%	3%	-1	-5%	-17%
Cc1ccc(Cn2c(=N)c(C(=O)NCC3CCCO3)cc3c(=O)n4ccccc4nc32)cc1 (configuration not stated)	?	3.3µM*	1%	-1	18µM*	?
O=C(Oc1ccc(F)cc1C(=O)/C=C/c1cccs1)c1cccc([N+](=O)[O-])c1	0.37µM*	?	?	?	13µM*	0.16µM*
Cc1cc(Nc2cccc(Cl)c2)nc(NCc2ccccc2)n1	3.7µM*	?	?	-20	?	5.8µM*
COC(=O)[C@H](Cc1ccccc1)NC(=O)c1cc(COc2c(F)cccc2F)on1	-13%	-3%	4%	14	-17%	-24%
CCN(CC)S(=O)(=O)c1cccc(NC(=O)CN(C)C2CCCCC2)c1	15µM*	16%	2%	11	4%	?
CC(C)OCCCNC(=O)C(NC(=O)c1ccc(Cl)cc1)C(C)C (configuration not stated)	-2%	5%	-9%	17	1%	11%
COc1ccc(CNC(=O)C[C@H]2C[C@H](C(=O)N(C(C)C)C(C)C)[C@@]3(C)c4[nH]c5cc(-c6ccco6)ccc5c4CCN3C2=O)cc1OC	?	?	?	-20	4%	18µM*
COc1ccc(NC(=O)C2(c3cccs3)CCOCC2)cc1Cl	?	nt	?	nt	nt	-29%
